# Of roughly 7,900 targets only a part is listed; those with a hit were picked by preference. About 0.6% of all pairs of compound and target were hits.
# Compound: FC(F)(F)c1ccc(/C=C/c2nc(COc3ccc(CCCCn4ccnn4)cc3)co2)cc1 [mubritinib]
# Experiment: log2 fold change, soluble protein after heating vs DMSO (PISA); higher = thermal stabilisation; K562 cells, 10 uM, 30 min; active = over 0.2 and 3.5 SD of the protein, either way, in both replicates (recomputed)
# In short: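 Soluble protein was quantified by TMTpro 16plex LC-MS/MS after channel sums were equalised. It was obtained as the supernatant after 21,000xg for 90 min from pooled aliquots of K562 cells (2×10^6 cells/mL, 10 μM compound, 30 min) heated for 3 min across 48°C-58°C and extracted in PBS with 0.5% NP-40 at 4°C. Thermal stability values are relative to control samples and come from duplicates. They are given as log2 fold changes.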
# Sequence of UniProt Q9UNS2 (Q9UNS2 whole entry, looked up): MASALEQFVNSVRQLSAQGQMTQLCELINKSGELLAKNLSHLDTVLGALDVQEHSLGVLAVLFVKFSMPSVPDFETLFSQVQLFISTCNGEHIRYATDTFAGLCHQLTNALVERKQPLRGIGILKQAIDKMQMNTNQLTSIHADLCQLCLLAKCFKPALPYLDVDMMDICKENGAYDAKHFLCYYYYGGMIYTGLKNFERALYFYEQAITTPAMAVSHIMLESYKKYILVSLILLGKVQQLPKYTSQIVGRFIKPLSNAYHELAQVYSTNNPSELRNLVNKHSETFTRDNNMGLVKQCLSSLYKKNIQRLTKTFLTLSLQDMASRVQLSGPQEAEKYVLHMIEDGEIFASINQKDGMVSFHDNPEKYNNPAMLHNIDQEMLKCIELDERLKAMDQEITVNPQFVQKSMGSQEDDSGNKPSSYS
# Sequence of UniProt P24311 (P24311 whole entry, looked up): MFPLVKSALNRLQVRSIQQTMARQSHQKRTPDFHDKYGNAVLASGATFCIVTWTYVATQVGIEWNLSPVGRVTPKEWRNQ
# Sequence of UniProt O43529 (O43529 whole entry, looked up): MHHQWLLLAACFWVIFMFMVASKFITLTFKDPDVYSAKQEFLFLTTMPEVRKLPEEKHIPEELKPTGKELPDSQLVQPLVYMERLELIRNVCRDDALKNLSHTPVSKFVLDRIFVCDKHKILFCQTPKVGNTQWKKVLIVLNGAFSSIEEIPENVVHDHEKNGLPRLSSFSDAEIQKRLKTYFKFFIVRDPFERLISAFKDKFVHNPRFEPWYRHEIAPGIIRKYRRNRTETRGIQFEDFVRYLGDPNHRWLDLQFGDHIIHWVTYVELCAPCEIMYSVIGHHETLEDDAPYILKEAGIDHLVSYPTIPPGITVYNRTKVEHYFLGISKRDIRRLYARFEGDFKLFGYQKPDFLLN
# Sequence of UniProt Q53ET0 (Q53ET0 whole entry, looked up): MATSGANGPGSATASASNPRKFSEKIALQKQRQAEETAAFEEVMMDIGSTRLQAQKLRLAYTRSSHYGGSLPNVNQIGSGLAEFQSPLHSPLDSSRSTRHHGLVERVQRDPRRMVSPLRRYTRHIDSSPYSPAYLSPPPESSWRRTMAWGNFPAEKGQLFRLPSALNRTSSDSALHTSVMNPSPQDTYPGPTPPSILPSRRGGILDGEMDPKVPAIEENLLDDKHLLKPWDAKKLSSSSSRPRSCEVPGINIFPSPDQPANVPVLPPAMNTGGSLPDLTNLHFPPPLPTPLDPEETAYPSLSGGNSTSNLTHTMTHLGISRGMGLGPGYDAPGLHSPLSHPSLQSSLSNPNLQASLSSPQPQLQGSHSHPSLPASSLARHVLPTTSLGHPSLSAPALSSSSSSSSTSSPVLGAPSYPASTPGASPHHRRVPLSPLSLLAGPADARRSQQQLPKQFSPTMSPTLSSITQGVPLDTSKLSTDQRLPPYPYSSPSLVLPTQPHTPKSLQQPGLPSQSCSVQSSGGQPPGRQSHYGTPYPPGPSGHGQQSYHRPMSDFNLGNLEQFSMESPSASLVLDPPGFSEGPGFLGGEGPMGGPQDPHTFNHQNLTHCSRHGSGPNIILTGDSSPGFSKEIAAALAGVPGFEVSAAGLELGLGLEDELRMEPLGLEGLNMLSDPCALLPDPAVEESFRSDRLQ
# Sequence of UniProt P46527 (P46527 whole entry, looked up): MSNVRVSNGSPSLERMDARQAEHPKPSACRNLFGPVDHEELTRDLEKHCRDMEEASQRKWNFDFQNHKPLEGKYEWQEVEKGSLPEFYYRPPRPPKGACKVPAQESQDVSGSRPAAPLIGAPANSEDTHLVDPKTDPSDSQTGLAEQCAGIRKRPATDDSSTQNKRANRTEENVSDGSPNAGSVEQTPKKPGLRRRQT
# Sequence of UniProt O75503 (O75503 whole entry, looked up): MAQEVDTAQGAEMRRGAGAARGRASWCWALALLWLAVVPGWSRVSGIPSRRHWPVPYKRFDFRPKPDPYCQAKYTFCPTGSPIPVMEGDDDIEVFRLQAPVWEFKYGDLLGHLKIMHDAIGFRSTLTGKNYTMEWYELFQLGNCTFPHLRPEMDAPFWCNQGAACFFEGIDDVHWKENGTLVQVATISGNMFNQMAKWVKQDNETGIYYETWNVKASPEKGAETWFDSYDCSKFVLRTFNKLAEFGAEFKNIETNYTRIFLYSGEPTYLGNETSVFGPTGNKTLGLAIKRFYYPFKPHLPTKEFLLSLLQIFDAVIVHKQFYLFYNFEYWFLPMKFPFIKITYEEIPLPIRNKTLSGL
# Sequence of UniProt P11802 (P11802 whole entry, looked up): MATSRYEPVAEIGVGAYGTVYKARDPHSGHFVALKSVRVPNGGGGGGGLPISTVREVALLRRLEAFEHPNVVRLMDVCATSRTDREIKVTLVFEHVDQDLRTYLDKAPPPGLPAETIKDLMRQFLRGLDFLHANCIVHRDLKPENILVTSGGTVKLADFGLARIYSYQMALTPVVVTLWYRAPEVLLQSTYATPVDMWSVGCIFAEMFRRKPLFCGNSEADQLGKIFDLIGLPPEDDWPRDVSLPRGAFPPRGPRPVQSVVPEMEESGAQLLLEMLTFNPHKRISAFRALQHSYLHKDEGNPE
# Sequence of UniProt Q9NPF2 (Q9NPF2 whole entry, looked up): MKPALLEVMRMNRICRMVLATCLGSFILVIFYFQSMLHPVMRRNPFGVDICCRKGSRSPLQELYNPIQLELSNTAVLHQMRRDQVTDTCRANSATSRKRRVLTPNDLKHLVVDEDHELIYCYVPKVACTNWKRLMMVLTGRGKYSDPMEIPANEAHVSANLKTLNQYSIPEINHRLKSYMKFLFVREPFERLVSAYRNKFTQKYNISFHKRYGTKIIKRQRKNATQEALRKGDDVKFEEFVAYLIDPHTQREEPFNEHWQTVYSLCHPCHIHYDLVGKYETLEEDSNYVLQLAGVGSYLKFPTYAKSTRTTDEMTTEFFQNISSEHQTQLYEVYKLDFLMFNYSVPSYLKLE
# Sequence of UniProt Q15417 (Q15417 whole entry, looked up): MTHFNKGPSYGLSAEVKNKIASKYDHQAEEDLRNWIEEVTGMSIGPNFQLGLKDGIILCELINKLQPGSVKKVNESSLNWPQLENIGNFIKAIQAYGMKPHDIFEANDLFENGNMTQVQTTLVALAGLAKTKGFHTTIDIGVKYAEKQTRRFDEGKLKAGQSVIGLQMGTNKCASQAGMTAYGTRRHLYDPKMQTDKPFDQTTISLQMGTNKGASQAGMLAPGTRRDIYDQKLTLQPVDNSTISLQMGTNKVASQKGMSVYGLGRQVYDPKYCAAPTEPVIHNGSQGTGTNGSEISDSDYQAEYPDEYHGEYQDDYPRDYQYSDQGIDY
# Sequence of UniProt Q13111 (Q13111 whole entry, looked up): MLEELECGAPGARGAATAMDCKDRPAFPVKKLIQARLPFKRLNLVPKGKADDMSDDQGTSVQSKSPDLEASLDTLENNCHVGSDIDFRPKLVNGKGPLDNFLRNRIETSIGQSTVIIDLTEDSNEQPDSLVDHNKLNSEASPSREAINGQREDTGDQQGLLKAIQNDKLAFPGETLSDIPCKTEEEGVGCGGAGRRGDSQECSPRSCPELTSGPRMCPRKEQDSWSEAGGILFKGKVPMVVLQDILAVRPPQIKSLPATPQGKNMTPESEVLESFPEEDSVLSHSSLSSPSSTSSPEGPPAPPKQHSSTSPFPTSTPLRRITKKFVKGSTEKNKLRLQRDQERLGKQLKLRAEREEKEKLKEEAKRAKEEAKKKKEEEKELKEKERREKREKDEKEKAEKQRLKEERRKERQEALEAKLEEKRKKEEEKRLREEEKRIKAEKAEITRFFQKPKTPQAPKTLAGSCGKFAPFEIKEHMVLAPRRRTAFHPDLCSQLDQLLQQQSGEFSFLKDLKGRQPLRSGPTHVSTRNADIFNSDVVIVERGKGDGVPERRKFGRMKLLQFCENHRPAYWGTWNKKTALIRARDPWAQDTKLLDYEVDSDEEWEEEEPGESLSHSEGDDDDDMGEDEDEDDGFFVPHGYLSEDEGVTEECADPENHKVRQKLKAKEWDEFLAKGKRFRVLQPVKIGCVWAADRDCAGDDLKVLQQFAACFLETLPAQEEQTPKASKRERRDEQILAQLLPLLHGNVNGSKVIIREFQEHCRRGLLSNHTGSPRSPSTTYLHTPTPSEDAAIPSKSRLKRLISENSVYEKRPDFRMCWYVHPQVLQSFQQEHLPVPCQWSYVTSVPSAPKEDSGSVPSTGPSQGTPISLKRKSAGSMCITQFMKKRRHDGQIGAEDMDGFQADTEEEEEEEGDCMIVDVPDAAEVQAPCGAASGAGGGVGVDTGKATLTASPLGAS
# Sequence of UniProt Q8N668 (Q8N668 whole entry, looked up): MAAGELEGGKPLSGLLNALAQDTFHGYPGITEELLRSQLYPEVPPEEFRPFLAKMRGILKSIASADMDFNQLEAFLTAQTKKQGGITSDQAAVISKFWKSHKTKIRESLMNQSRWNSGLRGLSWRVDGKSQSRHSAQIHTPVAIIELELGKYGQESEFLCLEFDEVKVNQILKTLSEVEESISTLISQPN
# Sequence of UniProt Q9NRR8 (Q9NRR8 whole entry, looked up): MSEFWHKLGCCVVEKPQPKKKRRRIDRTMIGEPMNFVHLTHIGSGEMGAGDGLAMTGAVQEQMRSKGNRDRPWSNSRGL
# Sequence of UniProt Q00536 (Q00536 whole entry, looked up): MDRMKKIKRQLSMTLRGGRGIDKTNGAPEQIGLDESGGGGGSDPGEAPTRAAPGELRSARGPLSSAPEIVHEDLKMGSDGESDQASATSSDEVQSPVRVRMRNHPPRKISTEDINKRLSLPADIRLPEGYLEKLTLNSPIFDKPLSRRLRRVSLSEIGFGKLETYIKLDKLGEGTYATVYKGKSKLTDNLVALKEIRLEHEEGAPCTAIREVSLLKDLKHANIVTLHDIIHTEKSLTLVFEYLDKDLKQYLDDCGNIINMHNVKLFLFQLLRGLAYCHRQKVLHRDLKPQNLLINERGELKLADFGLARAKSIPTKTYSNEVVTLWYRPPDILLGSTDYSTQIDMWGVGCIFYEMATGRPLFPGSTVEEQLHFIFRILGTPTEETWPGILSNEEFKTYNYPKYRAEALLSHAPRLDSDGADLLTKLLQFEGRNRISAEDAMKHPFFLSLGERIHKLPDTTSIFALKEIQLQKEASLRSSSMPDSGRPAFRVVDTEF
# Sequence of UniProt P15954 (P15954 whole entry, looked up): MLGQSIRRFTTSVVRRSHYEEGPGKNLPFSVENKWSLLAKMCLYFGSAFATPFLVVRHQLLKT
row,Target,log2 fold change
1,CASP8 isoform 9 (UniProt Q14790),-0.095 (inactive)
2,COX7C (UniProt P15954),0.112 (inactive)
3,CCDC57 (UniProt Q2TAC2),0.031 (inactive)
4,CRTC2 (UniProt Q53ET0),0.022 (inactive)
5,COMMD1 (UniProt Q8N668),-0.069 (inactive)
6,COG2 (UniProt Q14746),-0.035 (inactive)
7,CDK19 (UniProt Q9BWU1),0.112 (inactive)
8,CHAF1A (UniProt Q13111),0.034 (inactive)
9,COPS3 isoform 2 (UniProt Q9UNS2),0.138 (inactive)
10,CAV2 (UniProt P51636),0.066 (inactive)
11,CMTM3 (UniProt Q96MX0),-0.052 (inactive)
12,COX7B (UniProt P24311),0.026 (inactive)
13,CCNC (UniProt P24863),-0.016 (inactive)
14,CDK17 isoform 2 (UniProt Q00537),-0.04 (inactive)
15,CHST11 (UniProt Q9NPF2),-0.064 (inactive)
16,CDK16 isoform 2 (UniProt Q00536),0.035 (inactive)
17,CDK4 (UniProt P11802),0.054 (inactive)
18,CRLS1 (UniProt Q9UJA2),0.007 (inactive)
19,CDC42SE1 (UniProt Q9NRR8),-0.065 (inactive)
20,CHST10 (UniProt O43529),0.064 (inactive)
21,CDCA2 (UniProt Q69YH5),-0.256 (inactive)
22,CEP128 (UniProt Q6ZU80),0.143 (inactive)
23,CNN3 (UniProt Q15417),0.06 (inactive)
24,CLINT1 isoform 3 (UniProt Q14677),0.045 (inactive)
25,CDKN1B (UniProt P46527),0.114 (inactive)
26,C1D (UniProt Q13901),0.132 (inactive)
27,C22orf39 (UniProt Q6P5X5),0.031 (inactive)
28,CLN5 (UniProt O75503),-0.169 (inactive)
29,CHPT1 (UniProt Q8WUD6),0.387 (inactive)

# From the supplement of paper PMC10849652
